Paper PMC5540273 (PLoS ONE, 2017)

Tests used:
Conditions in all cases: concentration: 1 μM, replicates: in singlicate; n = 1
QSK = system: QSK
RAF1 = system: RAF1
RET = system: RET
RIOK1 = system: RIOK1
RIOK2 = system: RIOK2
RIOK3 = system: RIOK3
RIPK1 = system: RIPK1
RIPK2 = system: RIPK2
RIPK4 = system: RIPK4
RIPK5 = system: RIPK5
ROCK1 = system: ROCK1
ROCK2 = system: ROCK2
ROS1 = system: ROS1
[1] = system: RPS6KA4(Kin.Dom.1-N-terminal)
[2] = system: RPS6KA4(Kin.Dom.2-C-terminal)
[3] = system: RPS6KA5(Kin.Dom.1-N-terminal)
[4] = system: RPS6KA5(Kin.Dom.2-C-terminal)
[5] = system: T1, RSK1(Kin.Dom.1-N-terminal)
T1 construct: gene RPS6KA1

[6] = system: T2, RSK1(Kin.Dom.2-C-terminal)
T2 construct: gene RPS6KA1

[7] = system: T3, RSK2(Kin.Dom.1-N-terminal)
T3 construct: gene RPS6KA3
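Also: KINOMEscan kinase panel screen.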

SMILES	%Inh (QSK)	%Inh (RAF1)	%Inh (RET)	%Inh (RIOK1)	%Inh (RIOK2)	%Inh (RIOK3)	%Inh (RIPK1)	%Inh (RIPK2)	%Inh (RIPK4)	%Inh (RIPK5)	%Inh (ROCK1)	%Inh (ROCK2)	%Inh (ROS1)	%Inh [1]	%Inh [2]	%Inh [3]	%Inh [4]	%Inh [5]	%Inh [6]	%Inh [7]
Cc1nnc(-c2ccc3occ(-c4ccc(S(C)=O)cc4)c3c2)[nH]1 (stereo not drawn)	3%	4%	31%	13%	31%	0%	100%	13%	0%	0%	20%	0%	0%	0%	11%	0%	15%	9%	33%	13%
Cc1ccc(C(=O)Nc2ccc(Nc3ccnc4cc(-c5ccccn5)ccc34)cc2O)cc1.Cl [GW440146]	0%	8%	26%	14%	3%	81%	0%	52%	3%	0%	13%	19%	16%	20%	0%	16%	0%	6%	0%	0%
Cc1cc(-c2ccc3c(c2)CC[C@@H](N[C@@H](C)c2ccccc2)C3)cnc1N.Cl [GW412617]	0%	19%	0%	44%	85%	32%	50%	15%	13%	7%	7%	5%	15%	16%	0%	6%	0%	0%	8%	4%
CC(C)(C)c1ccc(C(=O)Nc2cn3cc(-c4cccnc4)ccc3n2)cc1	0%	0%	14%	34%	33%	9%	27%	26%	0%	17%	0%	7%	0%	15%	0%	0%	6%	19%	42%	17%
COc1cc2nccc(Nc3ccc(NC(=O)c4ccc(C)cc4)c(O)c3)c2cc1OC.Cl [GW440132]	2%	5%	49%	46%	13%	0%	4%	17%	0%	0%	0%	4%	47%	11%	0%	18%	0%	9%	0%	7%
COc1ccc(C2=C(Nc3cccc(C(=O)O)c3)C(=O)NC2=O)cc1 [SB-390765]	27%	11%	3%	13%	18%	0%	0%	0%	18%	31%	20%	0%	14%	19%	17%	2%	9%	30%	7%	34%
O=C(Nc1ccc2c(c1)OCO2)NC1CCN(c2ccnc(Nc3ccc(F)cc3)n2)C1 (stereo not drawn) [GSK1379724]	8%	16%	22%	9%	0%	5%	0%	0%	11%	0%	6%	3%	0%	0%	0%	11%	0%	11%	0%	12%
O=C1NC(=O)C(N2CCc3ccccc32)=C1c1ccccc1Cl [SB-373598]	4%	25%	3%	19%	4%	1%	0%	10%	12%	0%	4%	0%	22%	41%	0%	7%	10%	0%	14%	65%
Cc1ccccc1-n1cnc2c(N)ncnc21 [SKF-97510]	0%	0%	17%	0%	0%	0%	10%	0%	0%	0%	0%	0%	0%	0%	0%	0%	0%	18%	93%	0%
Cn1ccc2ncnc(Oc3ccc(NC(=O)Nc4ccccc4)cc3)c21	0%	0%	17%	19%	12%	29%	5%	26%	0%	0%	0%	24%	15%	21%	0%	0%	2%	0%	0%	0%
Cc1ccc(-c2cc(-c3c[nH]nc3-c3ccccn3)ccn2)cc1 [GW684088]	0%	21%	6%	18%	0%	3%	28%	27%	0%	3%	25%	17%	37%	2%	0%	2%	19%	8%	24%	6%
Cc1c(Cn2ccn3c(=O)cc(N4CCOCC4)nc23)cccc1C(F)(F)F [GSK2289044]	3%	5%	8%	3%	34%	5%	9%	10%	0%	0%	0%	0%	8%	0%	0%	6%	11%	0%	0%	0%
O=C(Nc1n[nH]c2cc(-c3cccc(F)c3F)ccc12)C1CC1 [SB-733894]	26%	12%	0%	47%	0%	52%	72%	0%	18%	31%	0%	9%	7%	0%	2%	0%	2%	13%	6%	0%
Fc1cccc(COc2nnc(-c3ccc4c(c3)CCO4)o2)c1	7%	4%	5%	9%	0%	0%	0%	0%	0%	15%	0%	0%	0%	0%	30%	0%	9%	0%	43%	0%
Cc1ccc(NC(=O)Nc2cc(C(C)(C)C)nn2-c2ccccc2)cc1 [GSK1014915]	13%	89%	46%	18%	0%	0%	9%	6%	12%	0%	15%	0%	9%	9%	0%	25%	38%	16%	1%	19%
